Bioassay records deposited in PubChem BioAssay by National Center for Advancing Translational Sciences (NCATS).
Many of the other results were omitted from the sample, so hits are more common in it than they were.
Pf Dd2 growth = inhibitors of Plasmodium falciparum Dd2 growth. P. falciparum Dd2 growth, SYBR Green, 72 h. Potency, µM (doses to about 28.9 µM), hits mostly inhibitors. actives 4.3% (n = 120,000). AID 1347417; active means well fitted inhibition curve with a large enough effect; further: nearly all actives have a fitted effect of over 65% in size
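Infected erythrocytes (Dd2, 0.3% parasitemia, 2.5% hematocrit final) are added to compound in RPMI-1640/Albumax II medium, grown 72 h at 37C in low oxygen, then lysed with saponin/Triton-X containing SYBR Green and read by fluorescence.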
Hits are given with their value; 0 = inactive; [ ] = remark or other dose.

SMILES | Pf Dd2 growth
COc1ccc(CC(=O)NCc2ccc3c(c2)CCN3C(=O)c2ccccc2)cc1OC | 0
CNC(=O)c1cn2c(n1)CN([S+](=O)([O-])c1cccc(C(F)(F)F)c1)CC2 | 0
CC(O)c1cc2n(n1)CCN(CCS(=O)(=O)c1ccccc1)C2 (stereo unspecified) | 0
CCN1C(=O)Cc2cc(C(=O)NCCC(C)C)ccc21 | 0
COc1cc(NC(=O)CC[C@H]2NC(=O)c3ccccc3NC2=O)ccc1-n1nc(C)cc1C | 0
CC(=O)N1CCC([C@@H]2CN(Cc3cccc(F)c3F)C[C@H]2CO)CC1 | 0
Cc1cc2nc3n(c(=O)c2n1CC(=O)Nc1ccc(F)c(Cl)c1)CCCC3 | 0
CC(C)CC(=O)N1C[C@@H]2CCCN3CCC[C@@H]([C@H]23)[C@H]1CCCC(=O)NCC1CC1 | 0
COC1CCOC2(CCN(S(=O)(=O)c3ccccc3C)CC2)C1 (stereo unspecified) | 0
COc1ccc(OC2CN(C(=O)c3ccc(OC)cc3)C2)cc1 | 0
O=C(c1ccc(F)cc1)N1CCN(c2nnc3ccccn23)CC1 | 0
CCn1ncc(N2CCC(NC(=O)c3ccc(C)c(C)c3)CC2)cc1=O | 0
COC(=O)c1ccccc1NC(=O)c1cc2c(s1)-c1ccccc1OC2 | 0
CCn1cc(C(=O)N2C[C@@H](COC)[C@H](c3nc(C)no3)C2)cn1 | 0
Cc1cccc(N2C(=O)CSC23C(=O)N(CC(=O)Nc2cccc(Cl)c2)c2ccccc23)c1 (stereo unspecified) | 14µM
O=C(c1ccc(C(F)(F)F)cc1)N1CCC2(CC(c3cccnc3)=NO2)C1 (stereo unspecified) | 0
Cc1ccc(NC(=O)CN2C(=O)C3(SCC(=O)N3c3ccc(F)c(F)c3)c3ccccc32)c(C)c1 (stereo unspecified) | 14µM
COC(=O)[C@@H]1Cc2ncn(Cc3ccc(OC)cc3)c2CN1C(=O)c1ccc(F)cc1 | 0
O=C1CCCN1CCCN1C(=O)[C@H]2CNC[C@H]2C1=O | 0
COc1ccc(-c2cc(C(F)(F)F)n3nc(C(=O)Nc4cccc(Cl)c4C)cc3n2)cc1 | 0
O=C(N[C@H]1C[C@H]2C(=O)NC[C@@H](CCC(=O)N3CCN(c4ccccn4)CC3)N2C1)c1ccccc1 | 0
CCCN1CCCC2(Cc3ccccc3CN(C(=O)Cc3ccccc3)C2)C1 (stereo unspecified) | 6.3µM
CN1CCCCCCN(C(=O)NC2CCCCC2)[C@H]2CCC[C@H]2C1=O | 0
Cc1cccc(-c2nc3c(c(SCc4ccccc4Cl)n2)Cc2c(CO)cnc(C)c2O3)c1 | 0
CC1(c2ccccc2)CCCN(C(=O)c2ccnc(-n3cnnc3)c2)C1 (stereo unspecified) | 0
SMILES | Pf Dd2 growth
COc1ccc(-c2noc(CN(C(=O)C(C)Oc3ccc(C)cc3)C(C)C)n2)cc1 (stereo unspecified) | 10µM
O=C(Nc1ccc2nc(SCCOc3ccccc3Cl)sc2c1)c1cccs1 | 2.82µM
c1cncc(OCc2nc(C3CCNCC3)no2)c1 | 0
Cc1cc2c(n1-c1ccc(C(=O)NCCc3ccccc3)cc1)CCC(C)C2 (stereo unspecified) | 0
CN1CCC(C(=O)N2Cc3ccccc3CC3(CCCN(Cc4cccnc4)C3)C2)CC1 (stereo unspecified) | 8.91µM
C#CCNC(=O)C1CCN(C(=O)C2CN(c3cccc(OC)c3)C(=O)N2)C1 (stereo unspecified) | 0
COCCNC(=O)[C@H]1C[C@H](Oc2ccccc2)CN1C(=O)NC1CCCCC1 | 0
O=C(CCC1CCCN(Cc2cnc(-c3ccccc3)s2)C1)Nc1ccccc1F (stereo unspecified) | 14µM
Cn1nc(C(=O)N2C[C@@H](Oc3cccnc3)C[C@H]2C(N)=O)c2ccccc21 | 0
COC(=O)CNC(=O)C1=NOC2CN(C(=O)c3ccn(C)n3)CC12 (stereo unspecified) | 0
Cc1ccccc1-n1ncc(C(C)NC(=O)c2cc(F)ccc2F)c1C (stereo unspecified) | 0
CCC(C)(C)C(=O)N1CCC(N2CC3CC(C2)[C@H]2CCCC(=O)N2C3)CC1 (stereo partly specified) | 0
CS(=O)(=O)c1ccc(OCC2(CNC(=O)c3cccc(F)c3)C[C@@H](O)[C@@H](O)C2)cc1 (stereo partly specified) | 0
Cc1ccc(Nc2ccc3c(n2)CN(C)C(=O)CO3)c(C)c1 | 0
CC(=O)NCC(=O)N1CCC2(CN[S+](=O)([O-])c3cnccc3O2)C1 (stereo unspecified) | 0
O=C(NC1C[C@H]2CC[C@@H](C1)N2S(=O)(=O)c1ccc(Cl)s1)c1ccncc1 (stereo partly specified) | 0
O=C(N1CC(Oc2ccc(-c3nc(-c4ccccc4)no3)cc2)C1)C1(c2ccccc2)CC1 | 0[5.79 µM]
C=CCSC(C)C(=O)N1CCCn2nc(C(=O)OC)cc2C1 (stereo unspecified) | 0
O=C(N[C@H]1CCN2C(=O)c3cc(-c4ccsc4)ccc3NC(=O)[C@H]12)c1cnccn1 | 0
CCOc1ccc(C(=O)N2CCCC(n3cc(-c4nc(C5CC5)no4)nn3)C2)cc1 (stereo unspecified) | 0
COc1ccccc1N1CCN(C(=O)c2cc(S(=O)(=O)N3CCC(C)CC3)cn2C)CC1 | 8.91µM
Cc1noc([C@@H]2CN(Cc3cc(F)ccc3F)C[C@H]2CO)n1 | 0
OC(c1nc(Nc2cccc(Cl)c2)n[nH]1)C1CC1 (stereo unspecified) | 0
O=C1c2cnc(-c3cccc(C(F)(F)F)c3)nc2OCCN1CC1CC1 | 0
Nc1ncccc1CNC(=O)[C@H]1CCC[C@H](O)C1 | 0
SMILES | Pf Dd2 growth
O=C(c1ccccc1)N1CCc2nc(C3CC3)nc(-c3ccc(O)cc3)c2CC1 | 0
O=C(c1ccccc1Cl)N1CCC(c2nn(Cc3ccccc3)c(=O)[nH]2)CC1 | 0
CCc1ccc2oc(-c3cccc(NC(=O)c4ccc(-c5cccc([N+](=O)[O-])c5)o4)c3)nc2c1 | 2µM
O=C1CCN(C(=O)C2(c3ccccc3)CC2)CCCC(C(=O)NCc2ccccc2)CCN1 (stereo unspecified) | 0.4µM
Cc1ccn2c(Nc3ccc(C(C)C)cc3)c(-c3cccnc3)nc2c1 | 11µM
CCc1cccc(-n2nnnc2N2CCN(C(=O)NC(C)c3ccccc3)CC2)c1 (stereo unspecified) | 0
Cc1nn(-c2ccc(C(F)(F)F)cc2)c(C)c1[C@@H]1C=C[C@@H](NC(=O)Nc2ccccc2)C1 | 11µM
COc1ccc(NC(=O)N2C[C@@H](F)C[C@H]2C(=O)N2CCc3ccccc3C2)c(C)c1 | 0
CC(C)c1ccc(NC(=O)c2ccc(F)c(S(=O)(=O)N3CCCCCC3)c2)cc1 | 0
COc1ccc(NC(=O)CC2Nc3ccccc3NC2=O)cc1 (stereo unspecified) | 0
CCc1ccc(CNC(=O)c2ccc(CN3C(=O)NC4(CCOCC4)C3=O)cc2)cc1 | 0
COCC1CN(C(=O)NCc2cccc(OC)c2)CC12CCNCC2 (stereo unspecified) | 0
COc1ccc(S(=O)(=O)NC(C)(C)CO)cc1-c1nnc2c3ccccc3c(C)nn12 | 0
CC(C)CN1CC(C(=O)N(Cc2nccn2C)C2CC2)CC1=O (stereo unspecified) | 0
CCCc1nc(C(=O)NCc2ccc(-n3ccnc3C)cc2)cs1 | 0
O=C(c1ccccc1)N1CCN(C(=O)c2nnn3c2COC(c2ccccc2)C3)CC1 (stereo unspecified) | 0
O=C(/C=C/c1ccc(F)cc1)Nc1nc2n(n1)C(c1ccc(Cl)cc1)C=C(c1ccccc1)N2 (stereo unspecified) | 11µM
Cc1nc(N2CCN(C(=O)Cc3ccccc3Cl)CC2)cc(C(F)(F)F)n1 | 0
